From PubChem BioAssay (NCATS)
Where “and” joins values, the source holds several entries; their conditions need not be identical. Identical values can stand only once. Records with an inconclusive call do not appear. Where a call stands in place of a potency, no number is given. Calls of active or inactive are those of the source. Unless noted, calls come from the whole dose curve; as a rule, active = well fitted curve in the direction sought with a large enough effect; inconclusive = small, poorly fitted or top-dose-only effect, or another doubt; inactive = no such curve, though single readings can be large; an effect the other way counts as inactive or inconclusive.

How the values were obtained:
[1] = target: Calcium and integrin-binding protein 1 (Homo sapiens) (UniProt Q99828); test: Primary qHTS for Identification of Calcium Integrin Binding Protein 1 (CIB1) Competitor (AID 1508620);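 note: GST tagged CIB1 binding a fluorescein labelled alphaIIb integrin peptide tracer; top concentration of the series differs between compounds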
Outline: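 Fluorescence polarization competition: CIB1-GST (1 uM final) preincubated with compound 15 min at room temperature, then FITC-labeled alphaIIb peptide (100 nM final) added for another 15 min. Polarization read at Ex 480/Em 540.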

[2] = Primary qHTS for small molecule stabilizers of the endoplasmic reticulum resident proteome: Secreted ER Calcium Modulated Protein (SERCaMP) assay (AID 1508630)
Outline: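 GLuc-SERCaMP-expressing SH-SY5Y cells, pretreated 16 h with compound, are challenged with thapsigargin to empty ER calcium stores; after 4 h, coelenterazine is added directly to the medium and luminescence is imaged.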

[3] = A High-Content qHTS Against Drug Library for the Identification of Small Molecules that Inhibit DYT1 Early Onset Primary Dystonia-Associated Cell Pathology (AID 1645839; calls by dose curve; note: series mostly up to about 46 µM)
Outline: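 Readout: %pathology, the punctate EGFP-TorsinA distribution from imaging, as the primary channel and cell count as the toxicity counterscreen. HEK293 Flp-In cells expressing delE TorsinA were induced with tetracycline and treated with compound for 48 h.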

[4] = target: Cytochrome P450 2D6 (Homo sapiens) (UniProt P10635); test: Cytochrome P450 family 2 subfamily D member 6 (CYP2D6) small molecule antagonists: luciferase biochemical (cell-free) qHTS assay (AID 1645840; active = well fitted curve in the direction sought with a large enough effect in the repeat runs; an effect the other way counts as inactive or inconclusive; note: nearly all actives have a fitted effect of over 55% in size; note: potency is the fitted concentration of half-maximal effect)
Outline: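 P450-Glo luminescent screen: recombinant CYP2D6 enzyme–proluciferin substrate mix preincubated with compound 10 min at room temperature, then NADPH regeneration added for 1 h at room temperature. Detection reagent added for 20 min; luciferin light read as relative luminescence units.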

[5] = target: Cytochrome P450 3A4 (Homo sapiens) (UniProt P08684); test: Cytochrome P450 family 3 subfamily A member 4 (CYP3A4) small molecule antagonists: luciferase qHTS assay (AID 1645841; active = well fitted curve in the direction sought with a large enough effect in the repeat runs; an effect the other way counts as inactive or inconclusive; note: nearly all actives have a fitted effect of over 45% in size)
Outline: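 P450-Glo CYP3A4 enzyme with proluciferin substrate was preincubated with DMSO-dissolved compounds for 10 min at room temperature. NADPH regeneration solution started a 1 h reaction. Detection reagent stopped it, and luminescence was read after 20 min.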

[6] = target: Cytochrome P450 2C9 (Homo sapiens) (UniProt P11712); test: Cytochrome P450 family 2 subfamily C member 9 (CYP2C9) small molecule antagonists: luciferase biochemical (cell-free) qHTS assay (AID 1645842; active = well fitted curve in the direction sought with a large enough effect in the repeat runs; an effect the other way counts as inactive or inconclusive; note: nearly all actives have a fitted effect of over 55% in size; note: potency is the fitted concentration of half-maximal effect)
Outline: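 Luminescence, after 20 min with luciferin detection reagent, reflected CYP2C9 turnover during a 1 h NADPH-driven reaction at 37C. Enzyme-substrate mix contained 0.4% bovine serum albumin and was preincubated with compound 10 min at room temperature.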

Sequence of Cytochrome P450 2C9 (Homo sapiens) (P11712 whole entry, looked up): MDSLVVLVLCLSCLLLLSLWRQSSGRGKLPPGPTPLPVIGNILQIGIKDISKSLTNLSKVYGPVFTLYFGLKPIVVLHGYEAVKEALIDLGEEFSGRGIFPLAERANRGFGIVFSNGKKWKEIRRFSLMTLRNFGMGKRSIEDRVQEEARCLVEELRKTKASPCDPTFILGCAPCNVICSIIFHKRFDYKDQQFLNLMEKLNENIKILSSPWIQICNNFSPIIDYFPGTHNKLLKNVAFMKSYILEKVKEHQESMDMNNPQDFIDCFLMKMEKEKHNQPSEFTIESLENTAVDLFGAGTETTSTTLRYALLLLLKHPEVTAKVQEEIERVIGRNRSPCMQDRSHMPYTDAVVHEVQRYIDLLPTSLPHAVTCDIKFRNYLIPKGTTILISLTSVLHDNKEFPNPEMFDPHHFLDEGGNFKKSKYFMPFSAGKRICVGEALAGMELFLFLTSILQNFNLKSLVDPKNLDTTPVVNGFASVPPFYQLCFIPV
Sequence of Calcium and integrin-binding protein 1 (Homo sapiens) (Q99828 whole entry, looked up): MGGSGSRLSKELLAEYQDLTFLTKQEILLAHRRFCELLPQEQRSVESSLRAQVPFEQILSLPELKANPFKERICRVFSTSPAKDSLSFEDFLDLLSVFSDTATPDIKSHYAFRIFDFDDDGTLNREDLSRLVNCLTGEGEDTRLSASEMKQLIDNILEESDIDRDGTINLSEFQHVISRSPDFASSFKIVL
Sequence of Cytochrome P450 2D6 (Homo sapiens) (P10635 whole entry, looked up): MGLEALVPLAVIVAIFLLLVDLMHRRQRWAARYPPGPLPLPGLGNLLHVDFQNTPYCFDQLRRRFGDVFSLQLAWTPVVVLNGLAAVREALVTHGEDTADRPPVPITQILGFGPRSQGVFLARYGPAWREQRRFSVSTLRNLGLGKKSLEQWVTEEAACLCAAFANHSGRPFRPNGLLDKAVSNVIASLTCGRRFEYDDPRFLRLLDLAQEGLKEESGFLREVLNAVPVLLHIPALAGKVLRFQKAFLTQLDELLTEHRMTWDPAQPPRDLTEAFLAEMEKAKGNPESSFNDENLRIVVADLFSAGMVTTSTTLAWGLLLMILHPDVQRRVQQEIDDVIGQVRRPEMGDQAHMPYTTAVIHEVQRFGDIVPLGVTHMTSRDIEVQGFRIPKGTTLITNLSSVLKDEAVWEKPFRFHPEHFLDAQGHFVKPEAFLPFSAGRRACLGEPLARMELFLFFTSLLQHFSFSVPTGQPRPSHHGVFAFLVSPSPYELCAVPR
Sequence of Cytochrome P450 3A4 (Homo sapiens) (P08684 whole entry, looked up): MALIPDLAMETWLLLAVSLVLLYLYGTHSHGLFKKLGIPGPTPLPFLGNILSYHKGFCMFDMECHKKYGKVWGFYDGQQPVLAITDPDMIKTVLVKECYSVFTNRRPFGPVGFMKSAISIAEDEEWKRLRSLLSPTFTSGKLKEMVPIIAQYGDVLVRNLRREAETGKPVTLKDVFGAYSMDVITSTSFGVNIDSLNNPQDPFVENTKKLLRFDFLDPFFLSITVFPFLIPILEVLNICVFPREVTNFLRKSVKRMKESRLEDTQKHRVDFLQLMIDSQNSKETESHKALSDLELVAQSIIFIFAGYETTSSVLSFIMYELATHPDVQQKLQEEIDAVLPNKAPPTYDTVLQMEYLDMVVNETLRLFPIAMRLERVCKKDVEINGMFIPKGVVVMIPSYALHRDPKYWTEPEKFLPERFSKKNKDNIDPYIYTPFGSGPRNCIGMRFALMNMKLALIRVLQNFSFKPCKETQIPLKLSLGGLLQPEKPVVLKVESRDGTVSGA

Row | SMILES | outcome [1] | Potency [2] | Potency [3] | Potency [4] | outcome [5] | Potency [6]
1 | O=S(=O)(O)CCS | inactive | inactive | inactive | inactive | inactive | inactive
2 | COc1cc2c(Nc3ccc(Br)cc3F)ncnc2cc1OCC1CCN(C)CC1 | inactive | inactive | inactive | inactive |  | inactive
3 | CCCOc1ccc(C(=O)OCCN(CC)CC)cc1N | inactive | inactive | inactive | 6.17 µM (active) and 6.74 µM (active) |  | inactive
4 | CCC(=O)O[C@]1(C(=O)CCl)[C@@H](C)C[C@H]2[C@@H]3CCC4=CC(=O)C=C[C@]4(C)[C@@]3(F)[C@@H](O)C[C@@]21C | inactive | inactive | inactive | 11 µM (active) |  | 17.4 µM (active)
5 | CN(C)CCc1c[nH]c2ccc(CS(=O)(=O)N3CCCC3)cc12 | inactive | inactive | inactive | inactive |  | inactive
6 | CC[C@H](NC(C)C)[C@H](O)c1ccc(O)c2[nH]c(=O)ccc12 | inactive | inactive | inactive |  |  | inactive
7 | Cc1cc(NS(=O)(=O)c2ccc(N)cc2)no1 |  |  | inactive |  |  | 
8 | CN1CCN(c2c(F)cc3c(=O)c(C(=O)O)cn(CCF)c3c2F)CC1 |  | inactive | inactive | inactive |  | inactive
9 | CNNCc1ccc(C(=O)NC(C)C)cc1 |  | inactive | inactive | inactive |  | 
10 | O=C(O)c1cn(C2CC2)c2cc(N3CCNCC3)c(F)cc2c1=O |  |  | inactive |  |  | 
11 | COc1ccc(-c2ccc3cc(C(=O)O)ccc3c2)cc1C12CC3CC(CC(C3)C1)C2 | inactive | inactive |  | inactive |  | inactive
12 | O=S(=O)(c1cccc2cnccc12)N1CCCNCC1 | inactive |  | inactive |  |  | 
13 | CCc1c2c(nc3ccc(OC(=O)N4CCC(N5CCCCC5)CC4)cc13)-c1cc3c(c(=O)n1C2)COC(=O)[C@]3(O)CC |  | inactive |  | inactive |  | inactive
14 | CO[C@@]12[C@H](COC(N)=O)C3=C(C(=O)C(C)=C(N)C3=O)N1C[C@@H]1N[C@@H]12 | inactive | inactive |  | 12.3 µM (active) |  | inactive
15 | CC1=CC(=O)c2ccccc2C1=O | inactive | inactive |  | 15.5 µM (active) |  | 
16 | CCOC(=O)[C@H](CCc1ccccc1)N[C@H]1CCc2ccccc2N(CC(=O)O)C1=O | inactive | inactive |  |  |  | 4.9 µM (active)
17 | COC(=O)Nc1nc2ccc(S(=O)c3ccccc3)cc2[nH]1 (stereo not drawn) | inactive | inactive |  | 12.3 µM (active) |  | inactive

Row | SMILES | outcome [1] | Potency [2] | Potency [3] | Potency [4] | outcome [5] | Potency [6]
18 | Nc1ccc(S(=O)(=O)Nc2ccccn2)cc1 |  | inactive | inactive | inactive |  | 
19 | O[C@@H](CNC[C@H](O)[C@H]1CCc2cc(F)ccc2O1)[C@@H]1CCc2cc(F)ccc2O1 | inactive | inactive |  | 0.0389 µM (active) |  | inactive
20 | C[C@@H]1C[C@H]2[C@@H]3CCC4=CC(=O)C=C[C@]4(C)[C@@]3(Cl)[C@@H](O)C[C@]2(C)[C@@]1(OC(=O)c1ccco1)C(=O)CCl | inactive |  |  | 2.45 µM (active) |  | 4.36 µM (active)
21 | CNC(=O)c1cc(Oc2ccc(NC(=O)Nc3ccc(Cl)c(C(F)(F)F)c3)cc2)ccn1 | inactive | inactive |  |  |  | 19.5 µM (active)
22 | OC(Cn1cncn1)(Cn1cncn1)c1ccc(F)cc1F | inactive |  | inactive |  |  | 
23 | O=C(O)c1cc(=O)[nH]c(=O)[nH]1 | inactive |  | inactive | inactive |  | 
24 | CC(=O)Oc1ccccc1C(=O)Nc1ncc([N+](=O)[O-])s1 | inactive | inactive |  | 8.71 µM (active) |  | 
25 | NC(=O)N1c2ccccc2CC(=O)c2ccccc21 | inactive | inactive |  | inactive |  | 
26 | CN(C)c1ccc(C(=C2C=CC(=[N+](C)C)C=C2)c2ccc(N(C)C)cc2)cc1 | inactive | inactive |  | 3.09 µM (active) |  | 
27 | CCCCOc1ccc(CC(=O)NO)cc1 | inactive | inactive |  | 12.3 µM (active) |  | 
28 | O=C(O)CCn1c2c(c3ccccc31)C[C@H](NS(=O)(=O)c1ccc(F)cc1)CC2 |  |  | inactive | inactive |  | 17.4 µM (active)
29 | CCn1cc(C(=O)O)c(=O)c2cc(F)c(N3CCN(C)CC3)cc21 |  | inactive | inactive |  |  | 
30 | Nc1nc(=S)c2[nH]cnc2[nH]1 | inactive | inactive |  | inactive |  | 15.5 µM (active)
31 | CCCN[C@H]1CCc2nc(N)sc2C1 | inactive | inactive | inactive |  |  | inactive
32 | COC(=O)Nc1nc2ccc(C(=O)c3ccccc3)cc2[nH]1 |  | inactive |  | inactive |  | inactive
33 | NCCCC(O)(P(=O)(O)O)P(=O)(O)O | inactive |  | inactive |  |  | 
34 | C1CCC(C(CC2CCCCN2)C2CCCCC2)CC1 (stereo not drawn) | inactive | inactive |  | 0.138 µM (active) |  | 
